A short description of the assay: NCI Yeast Anticancer Drug Screen. Data for the rad18 strain (AID 177). The settings on record: S. cerevisiae rad18 mutant growth inhibition, hits give high values. Here is the method: Growth inhibition of yeast strains with defined genetic alterations is measured as a screen for potential anti-cancer activity. Selected strains with alterations in DNA damage repair or cell cycle control were exposed to compounds and growth inhibition was measured relative to vehicle treated controls. The strain used in this assay is rad18

SMILES strings stand for the structures. Compounds without any hit were thinned out: in the full panel of roughly 79,000, 15% have a hit. Values without a mark were called inactive. Activity calls are given as the source filed them. Rule as the data show it: active = growth inhibition above about 70%; inactive = the rest.

Regarding `Cc1cc(C(C)(C)C)c(OCCCN2CCOCC2)c(C(C)(C)C)c1`, the growth inhibition reads like this: (at 1.2 µM) -1%; (at 3.7 µM) -7%; (at 11.0 µM) -19%; (at 33.0 µM) -9%; (at 100.0 µM) 98% (active).
Taken in the same sequence, the figures for `C[CH2][Sn]([CH2]C)([O]C(=O)C(N)Cc1ccccc1)[O]C(=O)C(N)Cc1ccccc1` (stereo not given) were 3%, 2%, 6%, 22% and 65%.
Taken in the same sequence, the figures for `Cc1ccccc1N=C(NO)c1ccccc1` were 1%, 2%, 11%, 35% and 96% (active).
On the same counts, the results for `NC(N)=NS(=O)(=O)c1ccc(Nc2c3ccccc3nc3c(C(=O)NCCO)cccc23)cc1` are -1%, 0%, 9%, 7% and 77% (active).
As to `Cc1nc(Nc2ccccc2[N+](=O)[O-])sc1C(=O)CC(=O)C(=O)Nc1c(C(C)C)cccc1C(C)C`, the growth inhibition runs as follows: (at 1.2 µM) -3%; (at 3.7 µM) 1%; (at 11.0 µM) 1%; (at 33.0 µM) 0%; (at 100.0 µM) -3%.
`COc1nc2c(c(=O)n1C)N=C(c1ccccc1)[C@H](C(CC(=O)c1ccccc1)c1ccccc1)C(c1ccccc1)N2` (stereo not given in full): the growth inhibition was 37% (at 1.2 µM); 47% (at 3.7 µM); 50% (at 11.0 µM); 46% (at 33.0 µM); 67% (at 100.0 µM).
On the same counts, the results for `CN(C)[C@@H]1C(=O)C(C(N)=O)=C(O)[C@@]2(O)C(=O)C3=C(O)c4c(O)cccc4C[C@H]3C[C@@H]12` are -7%, -8%, -2%, 95% (active) and 99% (active).
Take `CC(=O)Nc1ccc2c(c1)Cc1cc(N=C3C=CC(=O)O3)ccc1-2`: the growth inhibition is 12% (at 1.2 µM); 31% (at 3.7 µM); 91% (active) (at 11.0 µM); 99% (active) (at 33.0 µM); 99% (active) (at 100.0 µM).

The record behind these values is PubChem BioAssay (NCI).
